Measurements: PubChem BioAssay AID1159580 (chemical genetic matrix, 2015)
Where “and” joins values, the source holds several entries; their conditions need not be identical. Identical values can stand only once. Screen size: about 5,500 compounds; about 2,000 (36%) were called active. Another 18% or so got no clear call; they are omitted. No stated cut-off is given here; in the data, active means normalized growth mostly below about 0.91 (no sharp cut-off); inconclusive means no clear call, values can overlap the other calls; inactive means mostly above about 0.92. The list shows a part of the results.

Experiment: chemical genetic growth profiling, strain panel (AID 1159580);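 further: tested at 20 µM; growth read once vehicle control cultures reached saturation at 30 °C; 1 = growth at the plate median or of vehicle wells; lower values mean less growth of the strain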
Details: S. cerevisiae deletion strains, growth OD

Measured: normalized growth

COc1cc2c(cc1OC)C1(O)C(=O)c3ccc(O)c(C(=O)O)c3OC1CO2 (configuration not stated)
inactive: locus YAL021C, strain ccr4, active compounds read low 1 | locus YAL026C, strain drs2, active compounds read low 0.988 | locus YAL030W, strain snc1, active compounds read low 1 | locus YBL061C, strain skt5, active compounds read low 0.995 | locus YBR009C, strain hhf1, active compounds read low 0.998 | locus YBR021W, strain FUR4, active compounds read low 1.06 | locus YBR023C, strain chs3, active compounds read low 1.01 | locus YBR171W, strain sec66, active compounds read low 0.996 | locus YBR229C, strain ROT2, active compounds read low 1.01 | locus YBR231C, strain swc5, active compounds read low 1.01 | locus YBR279W, strain paf1, active compounds read low 0.985 | locus YCL011C, strain gbp2, active compounds read low 0.991 | locus YCL016C, strain dcc1, active compounds read low 0.98 | locus YCL029C, strain bik1, active compounds read low 0.985 | locus YCL069W, strain vba3, active compounds read low 1 | locus YCR088W, strain abp1, active compounds read low 0.996 | locus YDL005C, strain med2, active compounds read low 1.01 | locus YDL035C, strain GPR1, active compounds read low 1.05 | locus YDL040C, strain nat1, active compounds read low 0.998 | locus YDL074C, strain BRE1, active compounds read low 1.05 | locus YDL101C, strain DUN1, active compounds read low 0.991 | locus YDL185W, strain tfp1, active compounds read low 0.954 | locus YDL192W, strain arf1, active compounds read low 1.02 | locus YDR001C, strain nth1, active compounds read low 0.987 | locus YDR069C, strain doa4, active compounds read low 0.991 | locus YDR101C, strain arx1, active compounds read low 1.05 | locus YDR137W, strain rgp1, active compounds read low 0.973 | locus YDR159W, strain sac3, active compounds read low 1 | locus YDR162C, strain NBP2, active compounds read low 0.993 | locus YDR195W, strain ref2 0.955 | locus YDR297W, strain sur2, active compounds read low 1 | locus YDR318W, strain mcm21, active compounds read low 0.986 | locus YDR334W, strain swr1, active compounds read low 0.978 | locus YDR335W, strain msn5, active compounds read low 1.01 | locus YDR388W, active compounds read low 0.977 | locus YDR392W, strain spt3, active compounds read low 0.974 | locus YDR502C, strain sam2, active compounds read low 0.983 | locus YEL003W, strain gim4, active compounds read low 0.998 | locus YEL037C, strain rad23, active compounds read low 0.987 | locus YEL061C, strain CIN8 (second series), active compounds read low 0.989 | locus YEL061C, strain CIN8, active compounds read low 0.998 | locus YER015W, strain faa2, active compounds read low 0.989 | locus YER016W, strain bim1, active compounds read low 0.991 | locus YER110C, active compounds read low 0.979 | locus YER111C, strain swi4, active compounds read low 0.98 | locus YER155C, strain BEM2 (second series), active compounds read low 0.994 | locus YER155C, strain BEM2, active compounds read low 0.99 | locus YER167W, strain BCK2, active compounds read low 1.04 | locus YFR010W, strain ubp6, active compounds read low 1 | locus YGL078C, strain dbp3, active compounds read low 0.981 | locus YGL086W, strain mad1, active compounds read low 1.02 | locus YGL167C, strain pmr1, active compounds read low 0.998 | locus YGL173C, strain kem1, active compounds read low 0.994 | locus YGL227W, strain vid30, active compounds read low 0.991 | locus YGL240W, strain doc1, active compounds read low 1.01 | locus YGL248W, strain PDE1, active compounds read low 1.02 | locus YGL253W, strain hxk2, active compounds read low 0.999 | locus YGR078C, strain PAC10, active compounds read low 0.991 | locus YGR135W, strain pre9, active compounds read low 0.98 | locus YGR252W, strain gcn5, active compounds read low 1.09 | locus YHR013C, strain ard1, active compounds read low 0.972 | locus YHR027C, strain rpn1, active compounds read low 0.991 | locus YHR030C, strain SLT2, active compounds read low 0.99 | locus YHR079C, strain IRE1 (second series), active compounds read low 0.99 | locus YHR079C, strain IRE1, active compounds read low 0.983 | locus YHR094C, strain hxt1, active compounds read low 0.982 | locus YHR129C, strain ARP1, active compounds read low 1 | locus YHR142W, strain chs7, active compounds read low 0.98 | locus YHR200W, strain rpn10, active compounds read low 0.995 | locus YIL066C, strain RNR3, active compounds read low 1.02 | locus YIL073C, strain SPO22, active compounds read low 0.932 | locus YIL125W, strain kgd1, active compounds read low 0.985 | locus YIR030C, strain dcg1, active compounds read low 0.997 | locus YJL092W, strain hpr5, active compounds read low 1.02 | locus YJL095W, strain BCK1 (second series), active compounds read low 0.989 | locus YJL095W, strain BCK1, active compounds read low 0.99 and 0.98 | locus YJL115W, strain asf1, active compounds read low 0.986 | locus YJL129C, strain trk1, active compounds read low 0.972 | locus YJL134W, strain LCB3, active compounds read low 0.986 | locus YJL154C, strain vps35, active compounds read low 0.995 | locus YJL164C, strain tpk1, active compounds read low 0.998 | locus YJL166W, strain qcr8, active compounds read low 0.997 | locus YJL168C, strain set2, active compounds read low 0.989 | locus YJL187C, strain SWE1 (second series), active compounds read low 0.989 | locus YJL187C, strain SWE1, active compounds read low 0.999 | locus YJR043C, strain POL32, active compounds read low 1.08 | locus YJR066W, strain TOR1, active compounds read low 0.9
